Experimental findings from PubChem BioAssay AID463173 (ICCB-Longwood Screening Facility, Harvard Medical School, 2010) are described below.

The whole screen tested about 52,000 compounds, of which about 4,300 (8.3%) were called active. This excerpt belongs to a sample that is enriched for actives. Values without a mark were called inactive. No stated cut-off is given here; in the data, active means survival mostly below about 52% (no sharp cut-off); inactive means mostly above about 56%.

The subject of the experiment is DeltatarO mutant. The experiment is described as follows: growth inhibition of S. aureus wild type versus tarO mutant, primary screen, teichoic acid synthesis inhibitors, RN4220, OD600 (AID 463173). Conditions: OD600, 18 h, stronger effect = lower value, screened at 18.75 µg/mL (by protocol).
`CCCCOC(=O)c1ccc(NC(=O)c2cc3c(=O)n4cccc(C)c4nc3s2)cc1`: the survival was 66%. Consider `COc1cccc(OCC(=O)NC2CC(=O)N(c3cccc(OC)c3)C2)c1` (stereo not drawn), for which the survival is 106%. Next, `COc1ccc(-c2nsc(NC(=O)c3cccc(OC)c3)n2)cc1`: 85%; `CCC(=O)NC1CCNCC1`: 76%. Consider `Cc1cccc(NC(=O)N2CCC(CN3CCCCCC3)CC2)c1C`, for which the survival is 81%. Turning to `Cc1cc(C)cc(NC(=O)N2CCN(C(=O)c3nsc4ccccc34)CC2)c1`, the survival is 88%. For the molecule `CCOc1ccccc1C(=O)Nc1cc(-c2nc3cccnc3s2)ccc1C`, the survival is 37% (active). Next, `CCc1ccc2oc(C(=O)Nc3c(C)n(C)n(-c4ccccc4)c3=O)cc(=O)c2c1`: 97%; `CN(C)c1ccc(CNC(=O)c2sc3ncccc3c2-n2cccc2)cc1`: 102%.

With `CCC(=O)N1c2ccccc2CC1C(=O)NCCN1CCN(c2cccc(Cl)c2)CC1` (stereo not drawn), the survival was 87%. Next, `CC(C)(C)OC(=O)N1CCC(c2c(C(=O)NCc3ccc(F)cc3)cnn2-c2ccc(F)cc2)CC1`: -5% (active); `Nc1nc(SCC(=O)Nc2cccc(C(F)(F)F)c2)n[nH]1`: 63%. As for `Cn1cnc(S(=O)(=O)N2CCC(C(=O)Nc3ccc(F)cc3F)CC2)c1`, the survival was 91%. Next, `CCOC(=O)CNC(=O)N1[C@H](c2cccs2)[C@@H](C)C(=O)[C@@H](C)[C@@H]1c1cccs1`: 55% (active); `Cc1cccc(NCN2C(=O)S/C(=C/c3ccc(N(C)C)cc3)C2=O)c1`: 73%. Next, `COc1cccc(C2C=C(c3ccc(C)c(C)c3)Nc3nnnn32)c1OC` (stereo not drawn): 72%; `Cc1ccc(-c2noc(-c3ccc(N4CCN(C)CC4)c([N+](=O)[O-])c3)n2)cc1`: 85%. Next, `CC1CCN(S(=O)(=O)c2ccc3c(ccn3CCC(=O)NCc3ccccc3F)c2)CC1`: -5% (active); `Cc1ccc(CSc2nc3c([nH]c4ccccc43)c(=O)n2C)cc1`: 94%.

In the case of `Cc1ccn2c(Nc3ccccc3C)c(-c3ccc(N4CCOCC4)cc3)nc2c1`, the survival was 89%.

On to `COc1ccc(N(C)C(=O)c2oc(=O)c3ccccc3c2-c2ccc(C)cc2)c(OC)c1`, for which the survival was 97%.

Take `Cc1cccc(NC(=O)CSc2nnc3[nH]c(=O)cc(C)n23)c1C`: the survival was 75%.

Regarding `CCOc1ccc(CCNC(=O)CCc2c(C)nc3c(-c4ccccc4)c(C)nn3c2C)cc1OCC`, the survival is 70%. On to `CCC(C)c1ccc(OCC(=O)Nc2ccc(-c3nc4ncccc4o3)cc2)cc1` (stereo not drawn), for which the survival was 44%. Next, `COc1ccc(NC(=O)Cn2nnnc2-c2ccccc2F)c(C)c1`: 74%; `CCCOc1cccc(C(=O)N(Cc2sccc2C)C2CCS(=O)(=O)C2)c1` (stereo not drawn): 110%. `CCc1ccc(CN2C(=O)c3ccccc3C2C(=O)NC2CCCCCC2)cc1` (stereo not drawn): the survival was 75%. Next, `COc1ccc(OC)c(-c2noc(N3CCN(c4ccc(Cl)cc4)CC3)n2)c1`: 88%; `CCOc1ccc(S(=O)(=O)N2CCN(c3cc(Cl)ccc3Cl)CC2)c2ccccc12`: 64%; `Cc1ccc(S(=O)(=O)C(CNC(=O)Cc2ccc(Cl)cc2)c2cccs2)cc1` (stereo not drawn): 85%. Take `CCOc1ccccc1N1CC(c2nc3ccccc3n2CCCCOc2cc(C)ccc2C)CC1=O` (stereo not drawn): the survival is 47% (active). As to `Cc1cc(C)c(NC(=O)Nc2ccc3snnc3c2)c(C)c1`, the survival is 118%. Take `Cc1c(C)n(Cc2ccccc2)c2ccc(C(=O)N3CCN(c4ccccc4F)CC3)cc12`: the survival is 80%. Take `O=C1[C@@H]2CSC(c3ccc(Cl)cc3)N2C(=O)N1c1ccccc1` (stereo partly drawn): the survival is 71%.

Consider `CC(NC(=O)c1cccc(NC(=O)c2nsc3ccccc23)c1)c1ccccc1` (stereo not drawn), for which the survival is 115%. Next, `Cc1cc(C)c(Cn2c(=O)n(Cc3ccccc3)c(=O)c3c(C)c(C)sc32)c(C)c1`: 49%. Next, `O=C(c1cccc(C(F)(F)F)c1)C1CCN(C(=O)N2CCOCC2)CC1`: 103%.

For `CCOc1ccccc1CN1CCc2nc(N3CCN(C)CC3)ncc2C1`, the survival was -2% (active). Next, `Cc1ccc2c(=O)cc(C(=O)Nc3ccc(S(=O)(=O)Nc4ncccn4)cc3)oc2c1C`: 76%. For the molecule `CCOc1cccc2sc(N(Cc3cccnc3)C(C)=O)nc12`, the survival is 89%.

With `COc1ccc(NC(=O)Cn2nnc3sc4c(c3c2=O)CCCC4)cc1`, the survival was 61%. Next, `CC(C)CC1CC(C)(C(=O)CSc2n[nH]c(-c3ccccc3)n2)OC1=O` (stereo not drawn): 80%; `CCCOC(=O)c1ccc2c(c1)C(=O)N(c1ccccc1)C2=O`: 78%; `O=C(Nc1ccc2nc(SCCOc3ccccc3Cl)sc2c1)c1ccco1`: 14% (active).

`Cc1ccc(CNC(=O)CCN2C(=O)C(C)Oc3ccc(C)cc32)cc1` (stereo not drawn): the survival was 128%. Regarding `COc1cccc(Cn2c(=O)n(-c3ccc(Br)cc3F)c(=O)c3sc4ccccc4c32)c1`, the survival was 96%. Turning to `Cc1cc(C)n(-c2nc3ccccc3nc2Nc2ccc(Cl)c(C(=O)OC(C)C)c2)n1`, the survival is 99%. Next, `CCC(=O)N1CCN(C(=O)CC)C1c1ccccc1`: 93%. Regarding `COc1ccc(NC(=O)CCCS(=O)(=O)c2nc(-c3ccccc3OC)cc(C(F)(F)F)n2)c(OC)c1`, the survival was 46% (active). Consider `CCN(CC)CCOC(=O)c1ccc(NC(=O)CCn2c(=O)oc3ccccc32)cc1`, for which the survival is 45% (active).

Consider `COc1ccc(NC(=O)Nc2nnc(C)s2)cc1`, for which the survival is 91%. Next, `COc1cc2ccccc2cc1C(=O)Nc1ccc2oc(-c3cc(Br)ccc3Cl)nc2c1`: 75%. In the case of `CCc1ccc(S(=O)(=O)NCCc2csc3nc(-c4ccccc4)nn23)s1`, the survival is 109%. Next, `O=C(NCc1ccc(Cl)cc1)c1cc2ccc3cccnc3c2[nH]1`: 58%. As for `CCS(=O)(=O)N1CCc2cc(C(=O)NCc3ccccc3OC)ccc21`, the survival is 40% (active). Turning to `COc1cccc(CNC(=O)Nc2ccc3c(c2)N(C)C(=O)c2ccccc2S3)c1`, the survival was 42% (active). As to `Cc1ccc(Cn2ccnc2SCC(=O)NC2CCCC2)cc1`, the survival was 89%. Next, `CCOc1ccc(S(=O)(=O)N2CCN(Cc3nc4ccc(C)cc4o3)CC2)cc1`: 73%. Next, `CCC(CC)C(=O)Nc1nnc(SCc2cc(=O)c3ccccc3[nH]2)s1`: 115%. Turning to `Cc1ccc2nc(Cl)c3cc(C(=O)NC4CCC(C)CC4)sc3c2c1` (stereo not drawn), the survival is 57%. In the case of `Cc1ccc(Nc2c(-c3ccc(N(C)C)cc3)nc3ccccn23)cc1`, the survival was 131%. Next, `O=C(Nc1ccc2c(c1)CCC2)C1CCN(c2ccc(S(=O)(=O)N3CCCC3)cc2)CC1`: 103%. Next, `CCOC(=O)N1CC=C2C(C#N)=C(N)C(C#N)(C#N)C(c3ccc(CC)cc3)C2C1` (stereo not drawn): 88%. Consider `CC(NC(=O)c1ccc2c(c1)N(Cc1cccc(F)c1)C(=O)c1ccccc1S2)c1ccccc1` (stereo not drawn), for which the survival is 89%. Next, `CCOc1ccc(-c2cc(CCCC(=O)NCCc3cc(OC)c(OC)c(OC)c3)no2)cc1`: 43% (active); `CCc1ccc2oc(-c3cccc(NC(=O)c4ccc(-c5cccc([N+](=O)[O-])c5)o4)c3)nc2c1`: 58%. Take `CCOC(=O)c1ccccc1NC(=O)N1CCOc2ccc(Cl)cc21`: the survival was 99%. Next, `COc1ccccc1-c1cc2nc(C)c(CCC(=O)NCCc3ccc(SC)cc3)c(C)n2n1`: 81%.

Consider `COc1ccc(-c2nnc(SCC(=O)N(C)C3CCCCC3)o2)cc1OC`, for which the survival was 86%. Next, `CCN1c2cc(C)ccc2-n2cccc2C12CCN(C(=O)Nc1cc(OC)c(OC)c(OC)c1)CC2`: 93%; `Oc1ccccc1-c1nc2cnccn2c1Nc1ccc(Cl)cc1`: 15% (active). For the molecule `Cc1cc(C(F)(F)F)n2nc(C)cc2n1`, the survival is 68%. Next, `COc1ccc(C(=O)Nc2ccc3oc(-c4ccc5ccccc5c4)nc3c2)cc1Br`: 63%; `Oc1ccccc1-c1nc(-c2cccs2)c(-c2cccs2)[nH]1`: 0% (active); `Cc1cccc(NC(=O)c2c(C)cc(C)nc2SCC(=O)c2ccccc2)c1`: 40% (active). Next, `CC(=O)c1ccc(NC(=O)COc2ccccc2-c2nc(C)no2)cc1`: 95%; `CN(CC(=O)NCc1ccccc1Cl)S(=O)(=O)c1ccc2c(c1)c(=O)n(C)c(=O)n2C`: 130%; `CC(C)CC(=O)Nc1nnc(S(=O)(=O)N2CCCCCC2)s1`: 109%.

As to `COC(=O)c1oc2ccc(Cl)cc2c1C`, the survival was 65%. Next, `CCCCOc1ccc(C(=O)Nc2cccc(-c3nc4ccccc4o3)c2C)cc1`: 76%; `CNC(=O)C1CCC(Cn2c(=O)c3sccc3n(CC(=O)Nc3cc(F)ccc3F)c2=O)CC1` (stereo not drawn): 79%.

Take `COC(=O)c1cc(NC(=O)c2ccc(-c3ccc(Cl)cc3Cl)o2)cc(C(=O)OC)c1`: the survival is 53%. Regarding `O=C(Nc1cccc(-n2cnnn2)c1)c1ccccc1`, the survival was 95%.

Consider `COC(=O)c1ccc(Nc2nc(-c3ccccc3Cl)nc3ccccc23)cc1`, for which the survival is 21% (active).

For the molecule `O=S(=O)(c1ccc(Cl)cc1)c1nnn2c1nc(NC1CCCCC1)c1sccc12`, the survival was 41%. For the molecule `Brc1ccc(-c2csc(NN=C3CCCC3)n2)cc1`, the survival is 102%. On to `Cc1ccc2nc(NC(=O)c3ccc(S(=O)(=O)N4CCCc5ccccc54)cc3)sc2c1`, for which the survival was 144%. Next, `COc1cccc(-c2cn3c(n2)sc2cc(C(=O)NCCc4ccccc4)ccc23)c1`: 38% (active). For the molecule `Cc1ccc(Cn2c(=N)n(CC(=O)c3ccccc3)c3ccccc32)cc1`, the survival is 65%. Next, `CCOC(=O)c1cc2c(=O)n3ccccc3nc2n(Cc2ccco2)c1=NC(=O)c1ccccc1OC`: 28% (active); `Cc1ccc(NC(=O)C(Cc2ccccc2)NS(=O)(=O)c2cccc3nsnc23)c(C)c1` (stereo not drawn): 125%. As for `Cc1ccc(CNC(=O)c2c[nH]n3c(=O)c(Cc4ccc(Cl)cc4)c(C)nc23)cc1`, the survival is -12% (active). As for `CCn1c(=O)cc(OCC(=O)NCc2ccc(F)cc2Cl)c2ccccc21`, the survival is 105%.
